# uPA surface inh – qHTS for Inhibitors of Cell Surface uPA Generation; cell surface uPA generation assay, qHTS; Potency, µM (series often up to 38.3 µM), usual class: inhibitors; 330,000 tested, 0.31% active; active means well fitted inhibition curve with a large enough effect; inconclusive means small, poorly fitted or top-dose-only effect; inactive means no such curve, though single readings can be large or run the other way; tested in mouse RAW 264.7 cells; further: nearly all actives have a fitted effect of over 55% in size
# HT1080 IDH1KD tx – qHTS for induction of synthetic lethality in tumor cells producing 2HG: qHTS for the HT-1080-IDH1KD cell line | Potency, µM (highest dose often 46.1 µM), actives largely listed as cytotoxic | HT-1080 IDH1 knockdown viability, ATP luminescence, 48 h | 360,000 tested, 2% active
#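 Cytotoxicity counter-line: IDH1KD HT-1080, 48 h, CellTiter-Glo. Curves classed by r2, magnitude and activity.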
# TDP1 cell noCPT – qHTS for Inhibitors of human tyrosyl-DNA phosphodiesterase 1 (TDP1): qHTS in cells in absence of CPT. DT40 Tdp1-/- hTDP1 cells, no CPT, ATP luminescence, 48 h. Potency, µM (series often up to 46.2 µM), most hits filed as inhibitors. 420,000 tested, 15% active; further: nearly all actives have a fitted effect of over 55% in size
#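 Readout: luminescence from CellTiter-Glo after 30 min in the dark at RT. Cells: DT40 Tdp1-/- with stable hTDP1, 400/well. Exposure: compounds alone, ≥48 hr, 37 °C.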
# TDP1 cell CPT – qHTS for Inhibitors of human tyrosyl-DNA phosphodiesterase 1 (TDP1): qHTS in cells in presence of CPT; Potency, µM (titrated, usually from 46.2 µM), usual class: inhibitors; chicken DT40 Tdp1-/-;hTDP1 cells + 20 nM CPT, ATP luminescence, 48 h; 420,000 tested, 12% active; AID 686979, 2013; further: nearly all actives have a fitted effect of over 55% in size
#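 Chicken DT40 Tdp1-/- cells stably complemented with human TDP1 were seeded at 400 cells/well in medium containing 20 nM camptothecin, exposed to pin-transferred compounds, and grown at 37 °C for at least 48 hr. Viability was read as ATP luminescence.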
# HT1080-NT tox – qHTS for induction of synthetic lethality in tumor cells producing 2HG: qHTS for the HT-1080-NT fibrosarcoma cell line; HT-1080-NT fibrosarcoma viability, CellTiter-Glo ATP luminescence, 48 h; Potency, µM (series often up to 46.1 µM), usual class: cytotoxic; 360,000 tested, 1.6% active; AID 686970, 2013;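 further: NT is the 2HG producing partner of a matched IDH1 knockdown line; nearly all actives have a fitted effect of over 55% in size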
#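 A 48-hour cytotoxicity screen used HT-1080-NT cells plated 2 hours before compound delivery. ATP-based CellTiter-Glo luminescence measured viability, normalized to DMSO and no-cell controls.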
# IL-1B inflam inh – qHTS for Inhibitors of Inflammasome Signaling: IL-1-beta AlphaLISA Primary Screen. THP-1 LPS/ATP IL-1B secretion, AlphaLISA, 16 h; hits give low values. 360,000 tested, 4.7% active. AID 743279, 2014. activity change, % at 57.5 µM; in the data active means activity change below about -50%; inconclusive means mostly about -30% to -49%
#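 Secreted IL-1B measured by AlphaLISA bead assay after 16 h compound exposure of THP-1 cells; compounds (final up to 57.5 uM) added 1 h before LPS (250 ng/mL) and ATP (1.25 mM) stimulation; lower signal means less secretion.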
# Hits are given with their value; – = inactive; ? = inconclusive; · = no result given; ! = a repeat was not active. Hits are enriched below; roughly 19% of the tested compounds scored in any of these assays. Unless noted, the call rests on the fitted dose curve; in most records, active means well fitted curve in the direction sought with a large enough effect; inconclusive means small, poorly fitted or top-dose-only effect, or another doubt; inactive means no such curve, though single readings can be large; an effect the other way counts as inactive or inconclusive.
SMILES,uPA surface inh,HT1080 IDH1KD tx,TDP1 cell noCPT,TDP1 cell CPT,HT1080-NT tox,IL-1B inflam inh
O=C1NC(c2ccccc2Cl)=N/C1=C/c1ccco1,–,–,?,–,–,–
CCOc1ccc(NC(=O)CN(C)C(=O)c2ccccc2OCCOc2ccccc2)cc1OCC,–,–,8.2µM,?,–,–
Cn1c(=O)n(CCOc2ccc(Cl)cc2Cl)c2ccccc21,–,–,–,–,–,–
O=C(NCCCn1ccnc1)c1ccc(S(=O)(=O)N2CCCCCC2)cc1,–,–,?,?,–,–
COc1ccc(-c2ccc(-c3nc4ccc(C)cn4c3NC3CCCCC3)cc2OC)cc1,?,?,13µM,10.3µM,?,-55.1!
CC(C)(C)C1CCc2[nH]c3ccccc3c(=O)c2C1 (configuration not stated),–,–,21µM,23µM,–,–
COc1ccc(CC(=O)NNC(=S)NCC2CC2)cc1OC,–,–,?,–,–,–
COC(=O)c1ccc(-n2nnc(-c3nsc(NC(=O)c4ccc(Cl)cc4)n3)c2C)cc1,·,·,–,–,·,·
Cc1ccc(S(=O)(=O)c2c(C)cc(C)[nH]c2=O)cc1,–,–,–,–,–,–
O=C1CN(C(=O)c2ccc(S(=O)(=O)N3CCCCC3)cc2)C(c2ccc(F)cc2)c2cc(Br)ccc2N1 (configuration not stated),·,·,21µM,26µM,·,·
O=C(NCC(=O)N1CCN(c2ccccc2)CC1)c1ccc(Cl)cc1,–,–,–,–,–,–
CC(=O)OCCN1c2ccccc2Sc2cnccc21,·,–,14.6µM,?,–,?
COCOCCn1cc(CN2CCS(=O)(=O)N(Cc3ccc(-c4ccc(OC)c(OC)c4)cc3)C(C)C2=O)nn1 (configuration not stated),·,–,10µM,16µM,–,–
CSc1ccc(/C=C/c2nc3ccccc3n2S(=O)(=O)c2ccc(Br)cc2)cc1,·,·,10µM,15µM,·,·
CCOC(=O)C1(Cc2ccccc2)CCCN(C(=O)c2ccc(-n3ccnc3)cc2)C1 (configuration not stated),–,–,?,?,–,–
CS(=O)(=O)c1ncc(Cl)c(C(=O)Nc2c(C(=O)c3ccc(Cl)cc3)oc3ccccc23)n1,·,·,–,?,·,·
CCOc1ccc(C2/C(=C(\O)c3cccc(OC)c3)C(=O)C(=O)N2c2ccccn2)cc1OC (configuration not stated),–,–,–,–,–,–
COc1ccc(CC(=O)Nc2ccc(S(=O)(=O)Nc3cc(C)nc(C)n3)cc2)cc1OC,·,–,–,–,–,–
Cc1nc(N)[nH]c(=O)c1CCCNc1ccc(CCCCC2(CCl)OCCO2)cc1,–,–,?,18µM,?,–
CN(C(=O)c1cccc(NC(=O)Cc2ccc(NC(=O)C3CCCN(C(=O)C4CCCCC4)C3)cc2)c1)C1CCCCC1 (configuration not stated),–,–,?,?,–,–
Cc1ncc(CO)c2c1Oc1nc(-c3ccccc3)nc(SCC(=O)Nc3cccc(O)c3)c1C2,–,–,26µM,?,–,–
COc1ccc(NC(=O)c2nc[nH]c2C(=O)N(C)Cc2ccccc2)cc1,–,–,?,23.1µM,–,–
COc1cccc(-c2cc(C(=O)Nc3cc(OC)c(OC)c(OC)c3)on2)c1,·,·,2.9µM,5.8µM,·,·
Clc1ccccc1/C=N/NC1=Nc2cccc3cccc1c23,–,?,?,?,?,–
COc1ccc(-n2ccnc2SCC(=O)Nc2nnc(C)s2)cc1,·,·,–,?,·,·
Cc1nc(N2CCCC2)ncc1C(=O)NCc1ccc(Cl)cc1,·,·,?,–,·,·
CCCCCCC1CC(=CN(C)C)C(=O)O1 (configuration not stated),·,–,16µM,?,?,–
CC[C@@H]1[C@H]2CCCC(=O)N3CC[C@@H](C[C@@H]1OC(=O)Nc1ccccc1)[C@@H]23,–,–,11.2µM,11.2µM,–,–
O=C(N/N=C/c1ccccn1)c1ccc(N/N=C/c2ccccn2)cc1,–,–,–,–,–,–
COc1cccc(-c2cc(C(=O)NCc3ccco3)c3ccccc3n2)c1,–,–,?,12µM,–,–
